# Measured values reported in PubChem BioAssay (NCI).
# About 79,000 compounds went through this panel and 15% of them were active in at least one assay; those are over-represented in the sample as a whole. A number with no mark means an inactive call. The source made the active and inactive calls. Cut-off read from the data, not from the text of the source: active = growth inhibition above about 70%; inactive = the rest. Where a SMILES comes first, the peptide text is derived from it. [ ]: non-standard residue; d: D form. The star is where a group is joined. ξ: configuration not given here. ξAsp(βξ-Me) = CC(C(=O)O)C(N)C(=O)O; X11 = CC(N*)C1NC(=O)C2CCCCN2C1=O; ξAbu(3ξ-NH2) = CC(N)C(N)C(=O)O; X10 = CCC(C)CCC/C=C/CC(=O)*
# Columns and labels:
# [1] = NCI Yeast Anticancer Drug Screen. Data for the rad50 strain (AID 155);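 note: 0% = growth of vehicle-only cultures of the same strain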; settings: S. cerevisiae rad50 strain growth inhibition; at 50.0 µM; active compounds read high
# Method in brief: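 Inhibition values express reduced yeast growth in compound-treated cultures relative to vehicle-treated controls.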
# [2] = NCI Yeast Anticancer Drug Screen. Data for the mec2-1 strain (AID 157); settings: S. cerevisiae mec2-1 strain, at 50.0 µM, active compounds read high
# Method in brief: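 Using mec2-1 yeast: add compound, measure growth, express inhibition versus vehicle-treated cultures.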
# [3] = NCI Yeast Anticancer Drug Screen. Data for the sgs1 mgt1 strain (AID 161);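 note: 0% = growth of cultures given vehicle only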; settings: S. cerevisiae sgs1 mgt1 strain, at 50.0 µM, active compounds read high
# Method in brief: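 Percent growth inhibition was derived by comparing compound-exposed mutant yeast with vehicle-exposed cultures. The strain carries alterations in DNA damage repair.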
# [4] = NCI Yeast Anticancer Drug Screen. Data for the cln2 rad14 strain (AID 165);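 note: 0% = growth equal to vehicle treated cultures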; settings: S. cerevisiae cln2 rad14 strain, at 50.0 µM, active compounds read high
# Method in brief: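 Yeast strain cln2 rad14, bearing defects in cell cycle control and DNA repair, serves as the test system; values reflect growth inhibition compared with vehicle.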
# [5] = NCI Yeast Anticancer Drug Screen. Data for the bub3 strain (AID 167); settings: S. cerevisiae bub3 mutant strain, at 50.0 µM, active compounds read high
# Method in brief: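 Steps: expose the mutant yeast strain to compound; grow alongside vehicle-treated cultures; measure growth; express inhibition against the vehicle cultures.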
# [6] = NCI Yeast Anticancer Drug Screen. Data for the mlh1 rad18 strain (AID 175); settings: S. cerevisiae mlh1 rad18 strain growth inhibition; at 50.0 µM; active compounds read high
# Method in brief: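 Steps: expose repair-defective yeast to compound; measure growth; express inhibition against vehicle-treated controls.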
SMILES,growth inhibition [1] [%],growth inhibition [2] [%],growth inhibition [3] [%],growth inhibition [4] [%],growth inhibition [5] [%],growth inhibition [6]
CCC(C)NC(=O)C1C2CCC(C2)C1C(=O)NC(C)CC (configuration not stated),10.7,-2.9,-10.2,-18.9,-7.5,7%
C/C(=N/NC(=O)c1ccncc1)C(F)(F)F,-29.8,5.75,-25.9,-6.85,14,7.85%
CCCCCCCCC1=C(CCCCCCC(=O)OC)[14CH2]1,0.25,16.6,-11.2,43.4,3,24.5%
Cc1cc(-c2ccccc2)nc(Nc2nc3ccccc3o2)n1,9.2,1.1,10.6,6.35,-9.45,-2.3%
CCC(=O)Oc1cccc2ccccc12,-14.4,-26.9,-14.8,-14.3,-24.9,-8.05%
COC(=O)/C=C1\CCC2C3CC=C4C=C(N5CCCC5)CCC4(C)C3C(=O)CC12C (configuration not stated),-7.6,16.1,18.6,-9.6,-12.4,-18.2%
CCO/C(=C/[S+](C)C)c1ccccc1,0.55,-4.4,-19.9,2.95,9.3,5.35%
CCOCCOCCOC(=O)C(C)O (configuration not stated),14.7,7.1,2.25,6.55,-18.6,-3.4%
CCOC(=O)C(Cc1ccccc1Cl)(NC(C)=O)C(=O)OCC,2.1,-7.95,-0.35,-10.2,11.8,-20.1%
CC(Cc1ccccc1)Nc1ncnc2c1ncn2C1OC(CO)CC1O (configuration not stated),7.5,2.35,12.6,1.6,2.3,-11.7%
Clc1ccc(C2ON=C(c3ccccc3)N2C23CC4CC(CC(C4)C2)C3)c(Cl)c1 (configuration not stated),-18.9,-26.4,-12.4,-48.6,-21.4,-21.5%
Oc1ccccc1CNCCNCc1ccccc1O,-12.2,-14.1,1.6,17.6,-4.5,-36.2%
O=C(CC(=O)c1ccc(Cl)s1)C(=O)NC1C2CC3CC(C2)CC1C3 (configuration not stated),-15,15.9,7.9,-26.6,12.2,3.55%
NC(C(=O)O)c1ccccc1 (configuration not stated),-0.85,-23.4,-3.85,-1.9,-10.7,-19.5%
O=[N+]([O-])c1ccc(OS(=O)(=O)O)cc1,17.8,4.45,20.5,-9.85,-4.1,8.55%
O=C1C2=C(c3ccccc31)C(c1ccccc1Cl)N1C(=O)CCSC1=N2 (configuration not stated),2.9,0.4,13.9,8.85,4.65,-3.45%
CN1CCOc2c1cnn(CCO)c2=O,-52.2,-15.4,-22.4,-10.4,-4.2,-7.6%
C1=CC(c2ccccc2)=C(c2ccccc2)C(c2ccccc2)C(c2ccccc2)=C1 (configuration not stated),18.2,1.95,13.2,26.9,-1.05,11.8%
CC(=O)c1ccc(O)c(C)c1,-9.3,-8.9,-6.55,5.5,-8.1,-0.2%
COc1cc(Cl)c(CC(=O)c2c[nH]c3ccccc23)cc1OC,10.6,-27.1,-17.8,-31.7,-29.2,20.6%
O=S(=O)(c1ccccc1)N1CCCN(S(=O)(=O)c2ccccc2)CC1,-11.9,-0.45,2.15,3.1,3.35,0.7%

SMILES,growth inhibition [1] [%],growth inhibition [2] [%],growth inhibition [3] [%],growth inhibition [4] [%],growth inhibition [5] [%],growth inhibition [6]
CCOC(=O)c1ccc[n+]([O-])c1,-2.35,-9.95,-18.6,-107,-13.2,-10.8%
O=C(OCCCl)C1CC2C=CC1C2 (configuration not stated),-4.5,-10.1,3.85,8.25,-7.2,-3.4%
CC1CCC(C(C)C)=C(C2CCCCC2)C1 (configuration not stated),-2.15,1.65,-3.65,-7.05,-9.8,6.65%
CCCCOc1ccc(Nc2c(C(=O)O)cnc3cc4c(cc23)OCO4)cc1,-11.1,3.25,-13.7,5.4,-4.85,18.4%
COc1ccc(C2(C)C=C(C)C=C(C)C2=O)cc1 (configuration not stated),-5.1,2.9,-12.2,-15.9,-9.65,7.75%
CC(=[N-])CC(C)=O.O=C(CC(=Nc1ccccc1)c1ccccc1)c1ccccc1.[Cu+],-21.2,-7.5,1.6,29.3,-3.45,16.2%
O=C1NCC(c2ccccc2)(c2ccccc2)O1,26.9,11.3,10.3,11.8,4.45,19.4%
COC1=C(N(C)C)C(=O)c2ccccc2C1=O,21.4,0.55,11.4,7.3,-15.3,4.55%
O=S(=O)(c1ccccc1)c1ccc(CBr)cc1,16.1,1.85,-10.4,17.5,-2.55,-8.9%
CC(=O)Nc1nc2ncc(CN(C(C)=O)c3ccc(C(=O)O)cc3)nc2c(=O)[nH]1,-19.3,-8.6,-38.1,-8.65,-21.1,-10.2%
O=C(NCc1ccc(Cl)c(Cl)c1)Nc1ccccc1F,11,11.1,6.1,9.65,20.4,7.05%
CCC(C)CCC/C=C/CC(=O)NC(CC(=O)O)C(=O)NC(C(=O)NC(CC(=O)O)C(=O)NCC(=O)NC(CC(=O)O)C(=O)NCC(=O)NC(C(=O)NC(C(=O)N1CCCC1C(=O)NC(C)C1NC(=O)C2CCCCN2C1=O)C(C)C)C(C)N)C(C)C(=O)O (stereo not drawn) (X10-D[ξAsp(βξ-Me)]DGDG[ξAbu(3ξ-NH2)]VP-X11; configuration not given here),-38.3,-42.5,-56.2,-67.4,-29.5,-25.9%
CCC(C)(O)P(=O)(O)O (configuration not stated),5.15,7.1,0.35,-30.4,0.85,7.6%
FC(F)(F)c1nnc(-c2ccccc2)nn1,-8.8,-16.1,-11.4,-36.6,-14.8,-8.5%
CC1(C)CCC[C@@]2(C)C1C[C@H](O)[C@@]1(C)O[C@@](C)([C@H](O)CO)CCC21 (some centres not stated),28.6,33,56,69.1,29.2,70.9% (active)
CN(C)CCCN,-11.3,-4.4,3,-30.8,5.7,1.5%
COc1nc(Cl)cc2nc(Cl)cn12,3.4,9.35,-3.65,9.55,-11.8,2.55%
[O-][N+](=Nc1ccccc1)c1ccccc1,1.2,1.35,35.9,-0.9,3.75,24%
COc1ccc(CCN2CCc3c(C)c(C#N)c4nc5ccccc5n4c32)cc1OC,5.75,26,28.5,12.1,52.4,34.5%
CCCCOC(=O)c1ccc(Cl)c(Cl)c1,-1.7,-3.2,-14.9,-32.9,3,7.45%
Cc1cccc(N=Nc2ccc(O)c(CN(C)C)c2)c1,-17,8.9,-0.35,-5.5,29.1,20.2%
